Data: the supplement of paper PMC4466140

Target: AgAbp1
Assay: SPOT peptide array binding signal intensity (averaged, normalized) (arbitrary units (background-subtracted, floor 0; scale differs between SH3 domains)); higher = stronger binding of the SH3 domain to the peptide
Summary of the method: (§1)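 E. coli BL21(DE3) was used to express GST-fused SH3 domains from four yeast species, which were then purified on glutathione Sepharose. These were incubated at 10 μg/ml in TBS-based blocking buffer overnight at 4°C on cellulose membranes carrying synthetic 15-mer peptides, in which cysteines were replaced by serines. Binding signal is the replicate average of normalized, background-subtracted spot intensity, in arbitrary units that differ between domains.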

Binder | SPOT peptide array binding signal intensity
TTAPALPSLPPPPLL | 0.5

Target: AgBbc1
Assay: as above
Summary of the method: as §1

Binder | SPOT peptide array binding signal intensity
TTAPALPSLPPPPLL | ≤ 0

Target: AgBem1-D1
Assay: as above
Summary of the method: as §1

Binder | SPOT peptide array binding signal intensity
TTAPALPSLPPPPLL | ≤ 0

Target: AgBzz1-D1
Assay: as above
Summary of the method: as §1

Binder | SPOT peptide array binding signal intensity
TTAPALPSLPPPPLL | 22

Target: AgBzz1-D2
Assay: as above
Summary of the method: as §1

Binder | SPOT peptide array binding signal intensity
TTAPALPSLPPPPLL | 25

Target: AgCyk3
Assay: as above
Summary of the method: as §1

Binder | SPOT peptide array binding signal intensity
TTAPALPSLPPPPLL | ≤ 0

Target: AgFus1
Assay: as above
Summary of the method: as §1

Binder | SPOT peptide array binding signal intensity
TTAPALPSLPPPPLL | ≤ 0

Target: AgHof1
Assay: as above
Summary of the method: as §1

Binder | SPOT peptide array binding signal intensity
TTAPALPSLPPPPLL | 1690

Target: AgHse1
Assay: as above
Summary of the method: as §1

Binder | SPOT peptide array binding signal intensity
TTAPALPSLPPPPLL | ≤ 0

Target: AgLsb1
Assay: as above
Summary of the method: as §1

Binder | SPOT peptide array binding signal intensity
TTAPALPSLPPPPLL | ≤ 0

Target: AgLsb4
Assay: as above
Summary of the method: as §1

Binder | SPOT peptide array binding signal intensity
TTAPALPSLPPPPLL | ≤ 0

Target: AgMyo5
Assay: as above
Summary of the method: as §1

Binder | SPOT peptide array binding signal intensity
TTAPALPSLPPPPLL | 3050

Target: AgNbp2
Assay: as above
Summary of the method: as §1

Binder | SPOT peptide array binding signal intensity
TTAPALPSLPPPPLL | ≤ 0

Target: AgRvs167
Assay: as above
Summary of the method: as §1

Binder | SPOT peptide array binding signal intensity
TTAPALPSLPPPPLL | 0.667

Target: AgSho1
Assay: as above
Summary of the method: as §1

Binder | SPOT peptide array binding signal intensity
TTAPALPSLPPPPLL | ≤ 0

Target: AgSla1-D1-D2
Assay: as above
Summary of the method: as §1

Binder | SPOT peptide array binding signal intensity
TTAPALPSLPPPPLL | ≤ 0

Target: AgSla1-D3
Assay: as above
Summary of the method: as §1

Binder | SPOT peptide array binding signal intensity
TTAPALPSLPPPPLL | 3

Target: CaAbp1-D1
Assay: as above
Summary of the method: as §1

Binder | SPOT peptide array binding signal intensity
TTAPALPSLPPPPLL | 5

Target: CaAbp1-D2
Assay: as above
Summary of the method: as §1

Binder | SPOT peptide array binding signal intensity
TTAPALPSLPPPPLL | 21

Target: CaBbc1
Assay: as above
Summary of the method: as §1

Binder | SPOT peptide array binding signal intensity
TTAPALPSLPPPPLL | 3

Target: CaBem1-D1
Assay: as above
Summary of the method: as §1

Binder | SPOT peptide array binding signal intensity
TTAPALPSLPPPPLL | ≤ 0

Target: CaBzz1-D1
Assay: as above
Summary of the method: as §1

Binder | SPOT peptide array binding signal intensity
TTAPALPSLPPPPLL | 3.5

Target: CaBzz1-D2
Assay: as above
Summary of the method: as §1

Binder | SPOT peptide array binding signal intensity
TTAPALPSLPPPPLL | ≤ 0

Target: CaCyk3
Assay: as above
Summary of the method: as §1

Binder | SPOT peptide array binding signal intensity
TTAPALPSLPPPPLL | ≤ 0

Target: CaFus1
Assay: as above
Summary of the method: as §1

Binder | SPOT peptide array binding signal intensity
TTAPALPSLPPPPLL | ≤ 0

Target: CaHof1
Assay: as above
Summary of the method: as §1

Binder | SPOT peptide array binding signal intensity
TTAPALPSLPPPPLL | 873

Target: CaHse1
Assay: as above
Summary of the method: as §1

Binder | SPOT peptide array binding signal intensity
TTAPALPSLPPPPLL | 5.75

Target: CaLsb1
Assay: as above
Summary of the method: as §1

Binder | SPOT peptide array binding signal intensity
TTAPALPSLPPPPLL | 0.5

Target: CaLsb4
Assay: as above
Summary of the method: as §1

Binder | SPOT peptide array binding signal intensity
TTAPALPSLPPPPLL | ≤ 0

Target: CaMyo5
Assay: as above
Summary of the method: as §1

Binder | SPOT peptide array binding signal intensity
TTAPALPSLPPPPLL | 1950

Target: CaNbp2
Assay: as above
Summary of the method: as §1

Binder | SPOT peptide array binding signal intensity
TTAPALPSLPPPPLL | ≤ 0

Target: CaRvs167
Assay: as above
Summary of the method: as §1

Binder | SPOT peptide array binding signal intensity
TTAPALPSLPPPPLL | 1

Target: CaRvs167-3
Assay: as above
Summary of the method: as §1

Binder | SPOT peptide array binding signal intensity
TTAPALPSLPPPPLL | 1

Target: CaSho1
Assay: as above
Summary of the method: as §1

Binder | SPOT peptide array binding signal intensity
TTAPALPSLPPPPLL | ≤ 0

Target: CaSla1-D1-D2
Assay: as above
Summary of the method: as §1

Binder | SPOT peptide array binding signal intensity
TTAPALPSLPPPPLL | ≤ 0

Target: CaSla1-D3
Assay: as above
Summary of the method: as §1

Binder | SPOT peptide array binding signal intensity
TTAPALPSLPPPPLL | 0.25

Target: ScAbp1
Assay: as above
Summary of the method: as §1

Binder | SPOT peptide array binding signal intensity
TTAPALPSLPPPPLL | 1
